Assay [1] can be described thus: Inducers of the Endoplasmic Reticulum Stress Response (ERSR) in human glioma: Validation (AID 504836). Summed up:
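Stably transfected U87-MG human glioma cells carrying a GRP78-based luminescent sensor were seeded at 1000 cells/well, pin-dosed with compounds and incubated 16 h. Luciferase reagent was then added, and end-point luminescence was read after 10 min at room temperature.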

The target in assay [2] is Peroxisome proliferator-activated receptor delta (Homo sapiens) (UniProt Q03181). The experiment in a line: qHTS assay for small molecule agonists of peroxisome proliferator-activated receptor delta signaling (AID 588534; calls by dose curve). Put shortly:
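Reporter cells were plated and held 5 hrs at 37 C before compounds were added. After 18 hrs at 37 C, CCF4 dye was loaded for 2 hrs at RT and fluorescence measured.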
A general note: In qHTS, concentration-response curves come from the screen itself.

Assay [3] has as its target Ubiquitin carboxyl-terminal hydrolase 1 (Homo sapiens) (UniProt O94782). The experiment in a line: Inhibitors of USP1/UAF1: Pilot qHTS (AID 504865).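 Note: rhodamine fluorescence freed from ubiquitin-rhodamine substrate followed over time; top concentration of the series differs between compounds; nearly all actives have a fitted effect of over 35% in size.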 Put shortly: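 USP1/UAF1 complex (1nM) preincubated with compound 15 min at room temperature, then Ub-Rho substrate (150nM final) added. Fluorescence read kinetically at 480/540 nm, 6 reads every 60 seconds. Buffer: 50mM HEPES pH 7.8, 0.5mM EDTA, 0.1 mg/ml BSA, 1mM TCEP, 0.01% Tween-20.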

Assay [4] has as its target Androgen receptor (Homo sapiens) (UniProt P10275). Put plainly: qHTS assay for small molecule agonists of androgen receptor signaling (AID 588515; active = well fitted curve in the direction sought with a large enough effect in the signal ratio, with a control signal flat; the % refers to the signal ratio). Conditions: AR-UAS-bla HEK293, beta-lactamase ratio, agonist 16 h; hits give high values. Put shortly: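 EC50 and efficacy came from Hill fits of titrations (up to 92 uM) normalized to 30 nM R1881 as 100% and DMSO as 0%. Compound exposure was 16 h at 37 C on AR-UAS-bla HEK293 cells, with a 405/460/530 nm CCF4 fluorescence read.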

For assay [5] the target is unchanged. The experiment in a line: qHTS assay for small molecule antagonists of androgen receptor signaling (AID 588516; active = well fitted curve in the direction sought with a large enough effect in the signal ratio, with a control signal flat, not every such curve was filed as active; the % refers to the signal ratio). Put shortly:
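AR-UAS-bla-GripTite HEK 293 cells (2000/well, 5 h at 37 C) received compound titrations, then R1881 at 10 nM final; after 16 h at 37 C, CCF4 dye 2 h RT, beta-lactamase fluorescence read; IC50 from Hill fits.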

Each structure is given as a SMILES string. A number with no mark means an inactive call. Results filed as inconclusive are left out. Where a call stands in place of a potency, no number is given. Active and inactive are the calls of the source. Unless noted, calls come from the whole dose curve; as a rule, active = well fitted curve in the direction sought with a large enough effect; inconclusive = small, poorly fitted or top-dose-only effect, or another doubt; inactive = no such curve, though single readings can be large; an effect the other way counts as inactive or inconclusive.

Chain of Androgen receptor (Homo sapiens) (P10275 whole entry, looked up): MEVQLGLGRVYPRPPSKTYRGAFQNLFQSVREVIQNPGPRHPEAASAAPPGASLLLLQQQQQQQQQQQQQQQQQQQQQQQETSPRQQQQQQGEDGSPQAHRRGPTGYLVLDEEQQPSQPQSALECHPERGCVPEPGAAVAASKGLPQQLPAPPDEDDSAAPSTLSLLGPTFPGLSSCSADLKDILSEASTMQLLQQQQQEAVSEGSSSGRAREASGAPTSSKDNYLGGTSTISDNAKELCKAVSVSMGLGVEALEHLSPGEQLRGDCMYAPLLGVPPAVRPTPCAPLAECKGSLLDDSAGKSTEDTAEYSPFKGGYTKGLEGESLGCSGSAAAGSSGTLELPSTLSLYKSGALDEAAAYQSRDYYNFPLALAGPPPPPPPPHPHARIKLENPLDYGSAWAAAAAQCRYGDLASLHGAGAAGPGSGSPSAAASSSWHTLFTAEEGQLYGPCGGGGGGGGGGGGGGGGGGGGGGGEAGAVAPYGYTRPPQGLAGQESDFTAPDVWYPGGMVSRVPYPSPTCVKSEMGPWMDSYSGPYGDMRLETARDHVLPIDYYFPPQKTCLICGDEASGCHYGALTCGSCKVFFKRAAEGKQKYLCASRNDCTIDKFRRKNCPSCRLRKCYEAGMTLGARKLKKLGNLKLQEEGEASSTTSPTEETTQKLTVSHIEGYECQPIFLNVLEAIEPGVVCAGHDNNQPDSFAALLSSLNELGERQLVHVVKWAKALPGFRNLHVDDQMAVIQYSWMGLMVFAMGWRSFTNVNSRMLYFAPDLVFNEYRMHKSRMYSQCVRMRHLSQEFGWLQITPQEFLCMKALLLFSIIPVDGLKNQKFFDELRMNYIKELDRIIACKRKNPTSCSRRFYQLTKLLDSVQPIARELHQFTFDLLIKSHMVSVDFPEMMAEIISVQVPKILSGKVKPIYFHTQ
Chain of Peroxisome proliferator-activated receptor delta (Homo sapiens) (Q03181 whole entry, looked up): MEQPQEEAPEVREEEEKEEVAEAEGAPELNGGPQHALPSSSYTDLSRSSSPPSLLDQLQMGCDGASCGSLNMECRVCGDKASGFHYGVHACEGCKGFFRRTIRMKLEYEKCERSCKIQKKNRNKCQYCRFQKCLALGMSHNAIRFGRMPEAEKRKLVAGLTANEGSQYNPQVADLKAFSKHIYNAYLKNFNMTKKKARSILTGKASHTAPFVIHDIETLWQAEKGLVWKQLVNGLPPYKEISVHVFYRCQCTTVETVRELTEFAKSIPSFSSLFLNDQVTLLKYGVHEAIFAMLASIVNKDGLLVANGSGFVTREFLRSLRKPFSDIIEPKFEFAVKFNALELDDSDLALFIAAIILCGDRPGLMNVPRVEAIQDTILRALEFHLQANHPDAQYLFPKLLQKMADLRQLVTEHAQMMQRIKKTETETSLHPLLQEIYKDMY
Chain of Ubiquitin carboxyl-terminal hydrolase 1 (Homo sapiens) (O94782 whole entry, looked up): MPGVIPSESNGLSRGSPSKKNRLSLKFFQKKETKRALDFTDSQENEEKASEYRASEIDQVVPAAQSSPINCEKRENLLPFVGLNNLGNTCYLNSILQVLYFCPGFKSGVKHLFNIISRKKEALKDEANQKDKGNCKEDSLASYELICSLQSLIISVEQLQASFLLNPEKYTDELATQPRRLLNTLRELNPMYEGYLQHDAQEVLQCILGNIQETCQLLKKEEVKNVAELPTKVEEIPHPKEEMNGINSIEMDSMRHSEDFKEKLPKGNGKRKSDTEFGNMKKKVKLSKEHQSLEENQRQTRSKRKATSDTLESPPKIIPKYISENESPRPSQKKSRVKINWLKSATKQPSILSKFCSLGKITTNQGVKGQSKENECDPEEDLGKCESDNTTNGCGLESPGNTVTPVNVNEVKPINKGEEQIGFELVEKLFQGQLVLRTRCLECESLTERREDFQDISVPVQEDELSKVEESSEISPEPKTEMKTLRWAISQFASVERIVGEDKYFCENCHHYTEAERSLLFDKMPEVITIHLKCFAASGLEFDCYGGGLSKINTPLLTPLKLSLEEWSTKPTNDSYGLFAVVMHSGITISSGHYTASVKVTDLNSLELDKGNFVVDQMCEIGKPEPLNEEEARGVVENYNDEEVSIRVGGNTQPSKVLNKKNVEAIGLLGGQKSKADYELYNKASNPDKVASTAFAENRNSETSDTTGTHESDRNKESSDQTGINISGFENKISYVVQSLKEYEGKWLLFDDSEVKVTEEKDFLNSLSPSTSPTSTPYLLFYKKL

Turning to `NS(=O)(=O)c1cc2c(cc1Cl)NC=NS2(=O)=O`, the result in assay [1] and in assay [2] was inactive.

Consider `CC(=O)N[C@@H](CS)C(=O)O`, for which the call in assay [1] and in assay [2] was inactive.

In the case of `CC1NCCOC1c1ccccc1` (centres undefined), the Potency entry in assay [3] is “inactive”.

`CC(C)(C)CC(C)(C)c1ccc(O)cc1`: the activation in assay [4] was 2.26%. Also, the compound was called inactive in assay [5].

As to `Oc1ccc(Cl)cc1Cc1ccccc1`, the activation in assay [4] is -12.3%. For the same compound, the compound was called inactive in assay [5].

For the origin of these results see PubChem BioAssay (NCATS).
